# Shown are actives, neighbours in structure and some others; about 1.8% of the full set was active somewhere.
# Rtt109 HAT inh = inhibitors of C. albicans Rtt109/Vps75 HAT, primary screen, biochemical, ThioGlo CoA-SH fluorescence, plate reader; purified Rtt109/Vps75, 4 h; inhibition, % at 34.9 µM; 330,000 compounds, 0.16% hits; AID 540336, 2011;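 active = inhibition of at least 50% in every replicate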
# TLR9-MyD88 inh = inhibitors of TLR9-MyD88 association in cells, primary screen, cell-based, CHO, BLA complementation, fluorescence; inhibition, % at 4.98 µM; 340,000 compounds, 0.21% hits; Toll-like receptor 9 (Homo sapiens) + Myeloid differentiation primary response protein …; CCF4 FRET ratio;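 active = inhibition above the mean over all tested compounds plus 3 SD, cut at about 21% in these data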
# NOD2-RIPK2 inh = NOD2-RIPK2 binding disruptors in cells, primary screen, fluorescence, CHO cells, BLA complementation. inhibition, % at 4.98 µM. Receptor-interacting serine/threonine-protein kinase 2 (Homo sapiens), O43353. 360,000 compounds, 0.38% hits. CCF4 ratio; in the data active = inhibition above about 21%
# LANA-H2A inh = blockers of LANA interaction with H2A/H2B – biochemical, FP readout, HTS, primary screen. Protein LANA1 (Human herpesvirus 8 type P (isolate GK18)), Q9QR71. cell-free LANA-H2A/H2B peptide, fluorescence polarization. inhibition, % (test concentration not listed). 320,000 compounds, 0.6% hits; in the data active = inhibition mostly above about 10%, no sharp cut-off; inactive = mostly below about 6.7%
# m5-HT2A agonist = mouse Htr2a agonists via beta-arrestin recruitment, primary screen, cell-based, luminescence. CHO-K1 mHTR2A beta-arrestin complementation; percent of 30 µM serotonin response. AID 624169, 2012. activation, % at 7.6 µM. 5-hydroxytryptamine receptor 2A (Mus musculus), P35363. 360,000 compounds, 0.66% hits;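 active = activation above a run cutoff, the mean activation of all tested compounds plus 3 SD, cut at about 14% in these data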
# TLR4 MyD88 comp = inhibitors of TLR4-MyD88 association in cells, primary screen, cell-based, HeLa CL3-4, BLA complementation, FRET ratio; Toll-like receptor 4 (Homo sapiens) + Myeloid differentiation primary response protein …; HeLa CL3-4 TLR4/MyD88 BLA complementation; inhibition, % at 8.4 µM; 200,000 compounds, 0.18% hits; AID 861, 2007; in the data active = inhibition above about 25%
# A number is an active result; 0 = inactive; ? = inconclusive; - = no result given; + = active, no number; ! = a repeat was not active.
SMILES,Rtt109 HAT inh,TLR9-MyD88 inh,NOD2-RIPK2 inh,LANA-H2A inh,m5-HT2A agonist,TLR4 MyD88 comp
CC(=O)c1cc(CCC(=O)NC2CCCCCC2)oc1C,0,0,0,0,0,-
N#Cc1c(/N=C/C=C/c2ccccc2)sc2c1CCCC2,0,0,0,0,16,0
COc1cccc(CNc2nc3cc(-c4ccc(C(=O)N5CCN(C)CC5)cc4)sc3c(=O)n2C)c1,-,-,0,-,0,-
Cc1ccc(CC2(C)C(=O)Nc3c(Cl)ccc(Cl)c32)cc1 (stereo unspecified),-,-,0,-,0,-
Cc1ccc([C@H]2C(C(=O)O)=CC[C@@H](c3ccc(C)cc3)N2S(=O)(=O)c2ccc(C)cc2)cc1,0,0,0,+,0,-
COc1ccc(OCC(=O)N2c3ccc(C)cc3C3CN(C)CCC32)cc1 (stereo unspecified),0,0,0,25,0,0
CCOc1ccc(C(=O)Nc2ccc(S(=O)(=O)N3C[C@@H]4C[C@@H](C3)c3cccc(=O)n3C4)cc2)cc1,0,0,0,17.4,0,-
CC(O)CNc1nc2ccccc2n1-c1ncnc2sc3c(c12)CCC3 (stereo unspecified),0,0,0,0,18,0
CCCCC[C@@H]1C=C(C(=O)O)[C@H](c2ccc(Cl)c(Cl)c2)N1S(=O)(=O)c1ccc(C)cc1,0,0,0,120,0,-
Cc1cccc(C)c1OCc1cc(C(=O)NC2CCC(O)CC2)no1 (stereo unspecified),0,0,0,21,0,-
COc1ccc(NC(=O)Nc2nnc(-c3cccs3)s2)cc1,62,0,0,0,0,-
Cc1cc(C)c2c(N)c(S(=O)(=O)c3ccccc3)sc2n1,0,0,0,0,0,0
CC(C)CC(c1nnnn1Cc1ccc2c(c1)OCO2)N1CCC(C(N)=O)CC1 (stereo unspecified),0,0,0,0,0,0
O=C(N/N=C/c1ccccc1)C(=O)N/N=C/c1ccccc1,0,0,0,0,0,-
O=C(CNC(=O)c1cccc(Br)c1)N/N=C/c1cccs1,58.7,0,0,0,0,-
COc1cccc2cc(-c3nnc(SCC(=O)Nc4nc(C)cs4)n3C)oc12,0,0,0,0,24.7,0
COc1ccc(OC)c(CCNC(=O)Cc2ccc(NC3=NC4CS(=O)(=O)CC4S3)cc2)c1 (stereo unspecified),0,0,0,0,0,-
Cc1ccc(S(=O)(=O)Nc2ccccc2C(=O)N2CCN(C)CC2)cc1,0,0,0,102,0,-
CCN(CC)CCCNC(=O)c1cc(-c2ccc(Cl)c(Cl)c2)on1,0,0,0,18.8,0,0
CC1=NN(C(=S)Nc2ccccc2)C(c2ccccc2)C1 (stereo unspecified),0,0,0,0,0,0
COc1cccc(C(=O)OCC(=O)c2c[nH]c3ccccc23)c1O,0,0,0,0,0,0
C#CCOCCOCCOCCNc1nc(N2CCN(C(=O)CCCCCCCCCCNC(=O)Cn3cc(CCCCCN)nn3)CC2)nc(N2CCN(C(=O)CCCCCCCCCCNC(=O)[C@H]([C@@H](C)CC)n3cc(CCCCCN)nn3)CC2)n1,?,0,0,0,0,-
CC(=O)Nc1cccc(-c2ccnc3c2CC(C)(C(=O)Nc2cccc(OC(F)(F)F)c2)O3)c1 (stereo unspecified),-,-,0,-,0,-
CC(C)(C)Cc1c(-c2cccc(Br)c2)nc2ccc(Cl)cn12,-,-,0,-,0,-
COc1ccc(C(C#N)=C2C=CC(=NO)C=C2)cc1,0,0,0,0,0,-
SMILES,Rtt109 HAT inh,TLR9-MyD88 inh,NOD2-RIPK2 inh,LANA-H2A inh,m5-HT2A agonist,TLR4 MyD88 comp
O=C(CCc1nc(-c2ccc(Cl)cc2)no1)NCc1ccccc1CN1CCOCC1,0,0,0,0,0,-
CCN(CC)c1ccc(-c2sc(Nc3ccccc3)n[n+]2-c2ccc(F)cc2)cc1,0,0,0,0,0,-
COCCN(CCOC)C(=O)c1ccc(NS(=O)(=O)c2ccc3[nH]c(=O)[nH]c3c2)cc1,0,0,0,33,0,-
CC[C@@]1(O)C(=O)OCc2c1cc1n(c2=O)Cc2cc3c(N)cccc3nc2-1,0,0,0,0,0,-
CCN1CCN(C2=C(NS(=O)(=O)c3ccc(NC(C)=O)cc3)C(=O)c3ccccc3C2=O)CC1,0,0,0,0,0,-
CN(CC(=O)N1CCCC1)S(=O)(=O)c1ccc2ccccc2c1,-,0,0,17,0,0
COC(=O)/C=C1\SC(=NC(=O)c2ccc(-c3ccccc3)cc2)NC1=O,0,0,0,0,0,-
CCC(C)(C)NC(=O)c1ccc2c(c1)N(CC(=O)OC)C(=O)C(C)(C)O2,0,0,0,18,0,0
CC(C)CCN1CCC[C@]2(N[C@H](c3ccc(C(F)(F)F)cc3)[C@@H]3C(=O)N(Cc4ccccc4)C(=O)[C@@H]32)C1=O,-,0,0,-,0,-
C[C@@H](c1ccccc1)N1C[C@@H](COCc2ccccc2)Oc2cc(N3CC[C@@H](N(C)C)C3)ccc2S1(=O)=O,-,-,0,-,0,-
CCOc1ccc(C(=O)Nc2ccc(S(=O)(=O)N3CCN(C)CC3)cc2)cc1,0,0,0,14.6,0,-
CCOc1ccccc1CN1CCNC(=O)C1CC(=O)NCCc1ccccn1 (stereo unspecified),0,0,0,98.9,0,-
COc1ccc(C)cc1NC(=O)CO/N=C(\N)CC(=O)NC1CCCCC1,0,0,0,0,0,-
COCCCNC(=O)CN(c1cc(OC)ccc1OC)S(=O)(=O)c1ccccc1,0,0,0,19,0,0
Cc1ccc(C2=NC(C)(C)N=C2SCC(=O)Nc2ccc(Cl)cc2)cc1,99,0,0,0,0,0
O=C(CC1C(=O)NCCN1Cc1cccc(F)c1)NCCCN1CCCC1=O (stereo unspecified),0,0,0,14.9,0,-
Cc1ccccc1S(=O)(=O)NC(=O)C1(C)CCN1C(=O)COc1ccc(Cl)cc1 (stereo unspecified),-,-,0,-,0,-
COc1cc(-c2nnc(-c3ccccc3)o2)cc(OC)c1OC,0,0,0,0,0,0
CC(=O)Nc1ccc(S(=O)(=O)NCCC(=O)OCc2nc(N)nc(Nc3ccccc3C)n2)cc1,0,0,0,157.2,0,-
CCOCCCNC(=O)C(NC(=O)c1ccccn1)c1ccc(C)cc1 (stereo unspecified),0,0,0,12,0,0
CC(C)(C)c1ccc(C(=O)NCC(=O)N/N=C/c2cccs2)cc1,0,0,0,0,0,-
CCCCNC(=O)c1ccc(SCC(=O)N(CC)CC)c([N+](=O)[O-])c1,0,0,0,79,0,0
CN(C)C(=O)c1cccc(-c2cccc(-c3nc(C(=O)NCc4ccccc4)cc4c3[C@@H](CCO)N(S(=O)C(C)(C)C)C4)c2)c1 (stereo partly specified),-,-,0,-,0,-
O=C(CCC(=O)Nc1ccccc1Cl)N/N=C/c1c[nH]c2ccccc12,0,0,0,0,22,0
O=c1[nH]c2ccccc2c2oc(CCl)nc12,78,0,0,0,0,-
O=C(O)c1ccc(C=C(c2nc3ccccc3s2)c2nc3ccccc3s2)cc1,0,0,0,0,0,0
CCC(=O)N1c2ccc(S(=O)(=O)NCCc3ccc(C)cc3)cc2CC1C (stereo unspecified),0,0,0,14,0,-

# Bioassay records: PubChem, several laboratories
